Assay outcomes: PubChem, National Center for Advancing Translational Sciences (NCATS)
Sampled rows, rich in hits. Any-hit rate of the full collection: about 0.4%.
FMDV RLuc = shows antiviral activity in FMDV Renilla assay; Potency, µM (doses to about 57.5 µM), hits mostly inhibitors; 0.32% of 120,000 active; AID 1745857; FMDV replicon cells, Renilla luciferase signal; further: nearly all actives have a fitted effect of over 55% in size
FMDV FLuc = antivirals against foot and mouth disease virus; 0.23% of 120,000 active; FMDV antiviral cell assay, firefly luciferase signal; Potency, µM (series often up to 57.5 µM), most hits filed as inhibitors; further: nearly all actives have a fitted effect of over 60% in size
Large screens that a line does not name were inactive; ! = not confirmed by another sample. The call rests on the fitted dose curve.

CS(=O)(=O)c1ccc2nc(NC(=O)CS(=O)(=O)c3ccc(Cl)cc3)sc2c1	none
CCc1ccccc1NC(=O)c1ccc(Cn2nc(N3CCN(c4ccccc4)CC3)ccc2=O)o1	FMDV RLuc 31.6µM, FMDV FLuc inconclusive
COc1ccc(CNCCc2c(C)[nH]c3ccc(OC)cc23)c(F)c1	FMDV RLuc 7.1µM, FMDV FLuc 8.9µM
COc1ccc2c(c1)c(C(C)=O)c(C)n2CCc1ccc(OC)c(OC)c1	none
CCc1cc2c(=O)c(Oc3ccc(I)cc3)c(C(F)(F)F)oc2cc1OC(=O)c1ccc(Br)cc1	none
O=C(NCc1ccncc1)c1ccc(C2CCCCC2)cc1	FMDV RLuc 3.5µM, FMDV FLuc inconclusive
COc1cc(Cl)c(C)cc1NC(=O)CCn1cnc2onc(-c3ccc(F)cc3)c2c1=O	none
CCOCc1ccc(CNC(=O)c2nccnc2N)cc1	FMDV RLuc 25µM, FMDV FLuc inconclusive
NS(=O)(=O)c1ccc(NC(=O)c2ccc3c(c2)CCN3S(=O)(=O)c2ccccc2)cc1	none
Cc1sc(NC(=O)c2ccco2)nc1-c1ccc2c(c1)N(C)C(=O)CO2	none
CC(=O)c1cccc(NC(=O)c2c3c(nc4c2cnn4C(C)C)CCC3)c1	none
Cc1cccc(NC(=O)/C(C#N)=C/c2cc(C(C)(C)C)c(O)c(C(C)(C)C)c2)c1C	FMDV RLuc 6.31µM, FMDV FLuc inconclusive
CCCCc1nc(NCc2ccncc2)c(C#N)c2c1CCCC2	FMDV FLuc inconclusive
COc1c(C)cccc1C(=O)Nc1ccc2oc(-c3cncc(Br)c3)nc2c1	none
O=C(O)COc1c(Br)cc(/C=C2/NC(=O)NC2=O)cc1Br	none
CCOc1ccc(/C=C(\C)[N+](=O)[O-])cc1	FMDV FLuc inconclusive
COc1ccc(OC)c(/C=C2\Oc3cc(OS(C)(=O)=O)ccc3C2=O)c1	none
Cc1cc(C)cc(-n2ccnc2SCC(=O)Nc2ccccc2F)c1	FMDV RLuc 20µM, FMDV FLuc inconclusive
Cc1ccc(C)c(N2CCN(C(=O)C3CCN(c4nnc(-n5c(C)ccc5C)s4)CC3)CC2)c1	FMDV RLuc 11.2µM, FMDV FLuc inconclusive
CCOc1ccccc1NC(=O)Cn1nc(N2CCN(c3ccccc3)CC2)ccc1=O	none
COc1ccccc1OCCn1cc(C(C)=O)c2ccccc21	FMDV RLuc 15.8µM, FMDV FLuc inconclusive
Cc1nc2cc(NC(=O)COc3ccccc3F)ccc2o1	none
COc1ccccc1NC(=O)CSc1ccc(-c2sc(C)nc2C)nn1	none
COc1cc(C(=O)Nc2ccccc2-c2nc(-c3ccccc3)no2)cc(OC)c1OC	none
CCN1C(=O)COc2ccc(-c3nc(NC(=O)c4ccccc4)sc3C)cc21	FMDV RLuc 10µM, FMDV FLuc 14.1µM
Cc1ccc(Cn2cc(CN(C3CC3)S(=O)(=O)c3ccccc3Br)nn2)cc1	none
COc1ccc(-c2nc(SCc3cc(=O)c4cccc(Cl)c4[nH]3)n[nH]2)cc1	FMDV RLuc 11µM, FMDV FLuc inconclusive
CCCCOC(=O)c1ccc(NC(=O)c2ccc3c(c2)CCCN3S(C)(=O)=O)cc1	FMDV RLuc 22µM, FMDV FLuc 28µM
Cc1ccc(/C=C/S(=O)(=O)NCC(=O)OCC(=O)c2c(C)[nH]c3ccccc23)cc1	none
Cc1ccc(N/N=C/c2cccc(C(F)(F)F)c2)cc1Cl	none
CN1CCN(c2ccc(C#N)cn2)CC1	none
C[C@H]1O[C@@H](O[C@H]2CC[C@]3(C=O)[C@H]4CC[C@]5(C)[C@H](C6=CC(=O)OC6)CC[C@]5(O)[C@@H]4CC[C@]3(O)C2)C[C@H](O)[C@@H]1O	FMDV RLuc 0.251µM, FMDV FLuc inconclusive
CC(Nc1ccc([N+](=O)[O-])c2cnccc12)c1ccc(F)cc1 (stereo not given)	FMDV RLuc 25µM, FMDV FLuc inconclusive
Cc1cccc(COc2ccc(/C=C(\C#N)c3nc4ccccc4[nH]3)cc2)c1	FMDV RLuc inconclusive
Fc1ccccc1-c1ccc(CNCC2CCNCC2)o1	none
Cc1onc(-c2ccccc2Cl)c1C(=O)Oc1ccccc1F	none
O=C(/C=C/c1ccc(Cl)cc1)c1ccccc1O	none
Cc1cccc(NC(=O)c2nc(S(C)(=O)=O)ncc2Cl)c1	FMDV RLuc 35µM, FMDV FLuc inconclusive
CCc1c(C)nc2nncn2c1NCc1ccc(Cl)cc1	FMDV RLuc inconclusive
COC(=O)c1ccc(CO/N=C/c2ccc(Cl)cc2Cl)cc1	FMDV FLuc 7.9µM
O=C(CSc1nncn1-c1ccccc1)Nc1cccc(S(=O)(=O)N2CCCCC2)c1	none
Fc1ccc(-c2cc(C(F)(F)F)nc(NCc3ccccc3)n2)cc1	none
CSc1ccc(C(C)NC(=O)C(C)C)cc1 (stereo not given)	none
CCCCCC1/C(=N/O)CCC1CC(=O)OC (stereo not given)	none
Cc1ccc(-n2ncc3c(NC4CCCCCC4)ncnc32)cc1Cl	none
O=C(CC1SCCNC1=O)Nc1ccc(F)cc1 (stereo not given)	none
COC(=O)c1ccc(NC(=O)CCc2c(C)nc3cc(-c4cccc(F)c4)nn3c2C)cc1	FMDV FLuc inconclusive
CCC1(CC)NC(=O)N(CC(=O)c2cn(CCC#N)c3ccccc23)C1=O	none
CN(CCC#N)C(=O)COC(=O)c1cc(=O)[nH]c2ccccc12	none
Cc1ccccc1NC(=O)c1sc2nc3c(cc2c1N)CN(C(C)C)CC3	FMDV RLuc 14.1µM, FMDV FLuc inconclusive
N#Cc1ccc(CN2CCN(C(=O)C3CC=CCC3)CC2)cc1 (stereo not given)	none
Nc1ccc(OCC2CC2)c(F)c1	none
COc1ccc(NC(=O)C(C)Oc2cccc(C)c2C)c2cccnc12 (stereo not given)	FMDV RLuc 3.98µM, FMDV FLuc inconclusive
COCCOc1ccc(C(=O)/C=C/c2cc(OC)c(OC)c(OC)c2)cc1	FMDV RLuc 28.2µM, FMDV FLuc inconclusive
COc1ccc(CCNc2oc(COc3ccc(Cl)cc3)nc2C#N)cc1OC	FMDV RLuc inconclusive, FMDV FLuc 28.2µM
CC(=O)OC1CCC2(/C=N/O)[C@H]3CCC4(C)C(C5=CC(=O)OC5)CCC4(O)[C@@H]3CCC2(O)C1 (stereo not given in full)	FMDV RLuc 1µM, FMDV FLuc 0.794µM
COc1ccc(CNCCc2ccc(Cl)cc2)cc1	none
COc1ccccc1-c1c(C(F)(F)F)oc2cc(OCC(N)=O)ccc2c1=O	none
Cc1ccnc(NS(=O)(=O)c2ccc(NC(=O)c3nc(SC(C)C)ncc3Cl)cc2)n1	none
CCCOc1cccc(C(=O)Nc2ccc(-c3cc4ccccc4oc3=O)c(C)c2)c1	none
Cn1c(=O)n(Cc2ccccc2)c(=O)c2c1nc(N1CCCC1)n2Cc1ccccc1	none
O=C(NCC(c1ccccc1)N1CCOCC1)c1cc(-c2cccs2)on1 (stereo not given)	none
Cc1[nH]c(SCC(=O)Nc2cccc(S(=O)(=O)N3CCCC3)c2)nc1Cc1ccccc1	FMDV FLuc 14µM
O=C1CCCc2c(O)cccc21	none
N#C/C(=C\c1ccc(OC(=O)c2ccc(Br)cc2)cc1)C(=O)Nc1ccccc1C(F)(F)F	none
COc1ccc(CCNC(=O)c2c(O)nc3c(C)cccn3c2=O)cc1OC	none
OCCCCCCCCCCCCCCCO	none
Cc1ccc(NC(=O)N2CCN(c3cc(-c4noc(C)n4)ccc3C)CC2)c(C)c1	none
COc1cc(C=O)ccc1O	none
CCC1CN(C(=O)N2CCC(C(=O)NCc3ccccc3C)CC2)c2ccccc2O1 (stereo not given)	none
Cc1ccc(/C(O)=C2\C(=O)C(=O)N(c3nc4ccccc4s3)C2c2ccc(O)cc2)cc1 (stereo not given)	none
CC1=C2C(=O)CC(c3cccc(Cl)c3)CC2=Nc2ccccc2N1 (stereo not given)	FMDV RLuc 18µM, FMDV FLuc inconclusive
CCCCCn1c(=N)n(CC(O)COc2cccc(C)c2)c2ccccc21 (stereo not given)	FMDV RLuc 25µM, FMDV FLuc inconclusive
CCC(=O)N(C)C(c1ccccc1)c1c[nH]c2ccccc12 (stereo not given)	none
